Measured values: PubChem BioAssay AID1159580 (chemical genetic matrix, 2015)
“And” between values parts separate entries of the source, which are not always exact repeats. Identical values can stand only once. Out of some 5,500 compounds screened, about 2,000 (36%) were called active. Another 18% or so got no clear call; they are omitted. No stated cut-off is given here; in the data, active means normalized growth mostly below about 0.91 (no sharp cut-off); inconclusive means no clear call, values can overlap the other calls; inactive means mostly above about 0.92. This is one part of the list.

Experiment: chemical genetic growth profiling, strain panel (AID 1159580);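 further: tested at 20 µM; growth read once vehicle control cultures reached saturation at 30 °C; 1 = growth at the plate median or of vehicle wells; lower values mean less growth of the strain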
Details: growth OD

Measured: normalized growth

COc1ccc(-c2cc(=O)c3c(O)cc(O)cc3o2)cc1O
inactive: S. cerevisiae deletion strains, locus YAL013W, strain DEP1, hits give low values 1 | S. cerevisiae deletion strains, locus YBR021W, strain FUR4, hits give low values 0.985 | S. cerevisiae deletion strains, locus YBR229C, strain ROT2, hits give low values 0.987 | S. cerevisiae deletion strains, locus YCL029C, strain bik1, hits give low values 0.997 | S. cerevisiae deletion strains, locus YDL035C, strain GPR1, hits give low values 0.983 | S. cerevisiae deletion strains, locus YDL074C, strain BRE1, hits give low values 0.969 | S. cerevisiae deletion strains, locus YDL101C, strain DUN1, hits give low values 0.998 | S. cerevisiae deletion strains, locus YDL134C, strain PPH21, hits give low values 0.993 | S. cerevisiae deletion strains, locus YDL185W, strain tfp1, hits give low values 1.01 | S. cerevisiae deletion strains, locus YDL192W, strain arf1, hits give low values 0.999 | S. cerevisiae deletion strains, locus YDR101C, strain arx1, hits give low values 0.98 | S. cerevisiae deletion strains, locus YDR150W, strain NUM1, hits give low values 1 | S. cerevisiae deletion strains, locus YDR162C, strain NBP2, hits give low values 0.961 | S. cerevisiae deletion strains, locus YDR318W, strain mcm21, hits give low values 0.995 | S. cerevisiae deletion strains, locus YDR388W, hits give low values 0.993 | S. cerevisiae deletion strains, locus YDR502C, strain sam2, hits give low values 0.975 | S. cerevisiae deletion strains, locus YEL061C, strain CIN8, hits give low values 0.994 | S. cerevisiae deletion strains, locus YER110C, hits give low values 1 | S. cerevisiae deletion strains, locus YER155C, strain BEM2, hits give low values 1 | S. cerevisiae deletion strains, locus YER167W, strain BCK2, hits give low values 0.997 | S. cerevisiae deletion strains, locus YGL078C, strain dbp3, hits give low values 0.989 | S. cerevisiae deletion strains, locus YGL086W, strain mad1, hits give low values 0.981 | S. cerevisiae deletion strains, locus YGL248W, strain PDE1, hits give low values 0.997 | S. cerevisiae deletion strains, locus YGR078C, strain PAC10, hits give low values 0.952 | S. cerevisiae deletion strains, locus YGR135W, strain pre9, hits give low values 0.962 | S. cerevisiae deletion strains, locus YGR229C, strain SMI1, hits give low values 0.937 | S. cerevisiae deletion strains, locus YGR252W, strain gcn5, hits give low values 0.96 | S. cerevisiae deletion strains, locus YHR030C, strain SLT2, hits give low values 0.997 and 1.02 | S. cerevisiae deletion strains, locus YHR079C, strain IRE1 (second series), hits give low values 0.983 | S. cerevisiae deletion strains, locus YHR079C, strain IRE1, hits give low values 1.01 | S. cerevisiae deletion strains, locus YHR094C, strain hxt1, hits give low values 1 | S. cerevisiae deletion strains, locus YHR129C, strain ARP1, hits give low values 0.989 | S. cerevisiae deletion strains, locus YHR200W, strain rpn10, hits give low values 0.99 | S. cerevisiae deletion strains, locus YIL066C, strain RNR3, hits give low values 0.987 | S. cerevisiae deletion strains, locus YIL073C, strain SPO22, hits give low values 1.02 | S. cerevisiae deletion strains, locus YIL125W, strain kgd1, hits give low values 0.995 | S. cerevisiae deletion strains, locus YIR030C, strain dcg1, hits give low values 0.991 | S. cerevisiae deletion strains, locus YJL095W, strain BCK1, hits give low values 0.944 and 0.996 | S. cerevisiae deletion strains, locus YJL134W, strain LCB3, hits give low values 0.998 | S. cerevisiae deletion strains, locus YJL168C, strain set2, hits give low values 0.998 | S. cerevisiae deletion strains, locus YJL187C, strain SWE1 (second series), hits give low values 0.967 | S. cerevisiae deletion strains, locus YJR043C, strain POL32, hits give low values 0.998 | S. cerevisiae deletion strains, locus YJR066W, strain TOR1, hits give low values 0.986 | S. cerevisiae deletion strains, locus YJR075W, strain HOC1, hits give low values 1.04 | S. cerevisiae deletion strains, locus YKL009W, strain mrt4, hits give low values 0.89 | S. cerevisiae deletion strains, locus YKL068W, hits give low values 0.968 | S. cerevisiae deletion strains, locus YKL190W, strain CNB1, hits give low values 0.993 | S. cerevisiae deletion strains, locus YKR001C, strain vps1, hits give low values 1 | S. cerevisiae deletion strains, locus YLR039C, strain RIC1, hits give low values 0.928 | S. cerevisiae deletion strains, locus YLR058C, strain SHM2, hits give low values 0.989 | S. cerevisiae deletion strains, locus YLR102C, strain apc9, hits give low values 0.995 | S. cerevisiae deletion strains, locus YLR113W, strain HOG1, hits give low values 0.888 | S. cerevisiae deletion strains, locus YLR262C, strain YPT6, hits give low values 0.921 | S. cerevisiae deletion strains, locus YLR268W, strain sec22, hits give low values 0.944 | S. cerevisiae deletion strains, locus YLR330W, strain CHS5, hits give low values 0.999 | S. cerevisiae deletion strains, locus YLR342W, strain FKS1 (second series), hits give low values 1.02 | S. cerevisiae deletion strains, locus YLR371W, strain rom2, hits give low values 0.99 | S. cerevisiae deletion strains, locus YLR418C, strain cdc73, hits give low values 0.925 | S. cerevisiae deletion strains, locus YML016C, strain PPZ1, hits give low values 0.991 | S. cerevisiae deletion strains, locus YML032C, strain rad52, hits give low values 1.01 | S. cerevisiae deletion strains, locus YML124C, strain tub3, hits give low values 0.988 | S. cerevisiae deletion strains, locus YMR078C, strain ctf18, hits give low values 1 | S. cerevisiae deletion strains, locus YMR223W, strain ubp8, hits give low values 0.993 | S. cerevisiae deletion strains, locus YMR263W, strain SAP30, hits give low values 0.982 | S. cerevisiae deletion strains, locus YMR307W, strain GAS1, hits give low values 1.08 | S. cerevisiae deletion strains, locus YNL067W, strain RPL9B, hits give low values 0.983 | S. cerevisiae deletion strains, locus YNL128W, strain TEP1, hits give low values 0.988 | S. cerevisiae deletion strains, locus YNL153C, strain GIM3, hits give low values 0.958 | S. cerevisiae deletion strains, locus YNL183C, strain NPR1, hits give low values 0.921 | S. cerevisiae deletion strains, locus YNL233W, strain BNI4, hits give low values 0.947 | S. cerevisiae deletion strains, locus YNL250W, strain rad50, hits give low values 1 | S. cerevisiae deletion strains, locus YNL271C, strain bni1, hits give low values 1 | S. cerevisiae deletion strains, locus YNL298W, strain CLA4, hits give low values 1.03 | S. cerevisiae deletion strains, locus YNL307C, strain MCK1, hits give low values 1 | S. cerevisiae deletion strains, locus YNL322C, strain KRE1, hits give low values 0.996 | S. cerevisiae deletion strains, locus YNR052C, strain pop2, hits give low values 0.994 | S. cerevisiae deletion strains, locus YOL006C, strain TOP1, hits give low values 0.973 | S. cerevisiae deletion strains, locus YOL012C, strain htz1 0.983 | S. cerevisiae deletion strains, locus YOL147C, strain pex11, hits give low values 0.992 | S. cerevisiae deletion strains, locus YOR061W, strain CKA2, hits give low values 1 | S. cerevisiae deletion strains, locus YOR069W, strain VPS5, hits give low values 0.998 | S. cerevisiae deletion strains, locus YOR136W, strain idh2, hits give low values 0.993 | S. cerevisiae deletion strains, locus YOR144C, strain elg1, hits give low values 0.997 | S. cerevisiae deletion strains, locus YOR184W, strain ser1, hits give low values 0.982 | S. cerevisiae deletion strains, locus YOR231W, strain MKK1, hits give low values 1.01 | S. cerevisiae deletion strains, locus YOR316C, strain cot1, hits give low values 0.989 | S. cerevisiae deletion strains, locus YPL055C, strain LGE1, hits give low values 0.97 | S. cerevisiae deletion strains, locus YPL241C, strain CIN2, hits give low values 1 | S. cerevisiae deletion strains, locus YPL256C, strain CLN2, hits give low values 0.993 | S. cerevisiae deletion strains, locus YPR119W, strain clb2, hits give low values 0.993 | S. cerevisiae deletion strains, locus YPR141C, strain kar3, hits give low values 1.01 | S. cerevisiae deletion strains, locus YPR163C, strain tif3, hits give low values 1.01 | S. cerevisiae deletion strains, locus YPR167C, strain met16, hits give low values 0.991 | S. cerevisiae deletion strains, strain wtn01, hits give low values 0.977 | S. cerevisiae strains, strain wild type, hits give low values 0.99
active: S. cerevisiae deletion strains, locus YKL085W, strain MDH1 (second series), hits give low values 0.913 | S. cerevisiae deletion strains, locus YKL085W, strain MDH1, hits give low values 0.913
